# Most compounds without a hit are left out; they make up all but 9.7% or so of the library.
# BAP1 block – inhibitors of BAP1 deubiquitinase, primary screen, biochemical, Ub-AMC fluorescence, kinetic; AID 436, 2006; calls only at 20 µM; Ubiquitin carboxyl-terminal hydrolase BAP1 (Homo sapiens), Q92560; 72,000 tested, 0.48% active; recombinant BAP1, Ub-AMC hydrolysis fluorescence kinetic; stronger effect = lower value;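 active = activity remaining at or below 50% of control, provided the compound also passes the data quality filters; inactive = the rest, including low values that fail the filters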;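 note: 100% = DMSO wells rate and 0% = substrate alone blank rate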
# M1 antag – antagonists of rat M1 muscarinic receptor; Muscarinic acetylcholine receptor M1 (Rattus norvegicus), P08482; B-score at 10 µM; 64,000 tested, 3.4% active; AID 628, 2007; CHO-M1 cells, Fluo-4 calcium, ACh EC80 antagonist mode; stronger effect = lower value;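 active = calcium fluorescence response, raw or row-and-column corrected B-score, differing from the plate sample mean either way at a set confidence level, mostly lower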
# Target sequence (P08482 whole entry, looked up): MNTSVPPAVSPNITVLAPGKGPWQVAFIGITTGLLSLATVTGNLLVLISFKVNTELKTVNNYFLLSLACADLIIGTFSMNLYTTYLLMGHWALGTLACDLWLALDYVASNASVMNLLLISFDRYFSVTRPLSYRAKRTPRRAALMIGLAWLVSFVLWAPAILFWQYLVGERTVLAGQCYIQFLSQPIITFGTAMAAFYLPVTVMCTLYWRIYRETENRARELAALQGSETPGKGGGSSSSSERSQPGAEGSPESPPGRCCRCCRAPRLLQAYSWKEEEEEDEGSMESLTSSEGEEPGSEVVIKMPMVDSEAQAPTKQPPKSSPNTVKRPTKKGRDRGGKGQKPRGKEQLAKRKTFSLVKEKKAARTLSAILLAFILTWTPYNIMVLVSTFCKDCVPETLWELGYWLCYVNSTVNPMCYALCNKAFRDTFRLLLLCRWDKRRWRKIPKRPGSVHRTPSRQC
# M1 ag – M1 muscarinic receptor agonists, primary screen, CHO-M1 cells, Fluo-4 calcium, agonist mode | Muscarinic acetylcholine receptor M1 | Fluo-4 calcium fluorescence; stronger effect = higher value | B-score at 10 µM | 64,000 tested, 3% active;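 active = fluorescence rise, raw or as B-score row- and column-corrected plate score, outside the 99.7% band of its plate's samples, either direction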
# Autofluor 339 – intrinsic fluorescence of library compounds, ex339/em460 – biochemical, MLSMR library, data from DPM-DC assay, artefact control, profiling panel; compound autofluorescence, ex339/em460 nm, NADH buffer; stronger effect = higher value; 1 = no-compound wells, NADH background; fluorescence fold increase at 10 µM; 65,000 tested, 5.5% active; AID 709, 2007;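 active = at 10 µM, mean starting fluorescence two-fold or more over control wells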;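 note: signal is the first read of a kinetic run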
# WNV protease inh – inhibitors of WNV NS2B-NS3 protease, primary screen, biochemical, fluorogenic substrate. z-score (no concentration beside the values). 65,000 tested, 0.18% active. Genome polyprotein (West Nile virus), P06935. fluorogenic substrate Ex360/Em465; stronger effect = lower value; in the data active = z-score below about -3
# A340 absorber – compound light absorbance at 340 nm, profiling panel, artefact control, biochemical, MLSMR library, data from PS, PMK, MK assays; compound absorbance at 340 nm, fold over control; fold change at 10 µM; 65,000 tested, under 10 active; AID 708, 2007;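 active = at 10 µM dose, initial 340 nm absorbance at least 2 fold that of control wells; inactive = change under 2 fold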;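 note: initial absorbance extrapolated from kinetic A340 decline of NADH oxidation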
# * = called active by the depositor; i = inactive; . = not tested or not shown.
SMILES,BAP1 block,M1 antag,M1 ag,Autofluor 339,WNV protease inh,A340 absorber
Cn1nnnc1SCc1cn2cccnc2n1,.,-0.226,0.404,3.28*,0.02,1
Fc1ccc2[nH]c3c(N4CCN(C5CCCCC5)CC4)ncnc3c2c1,i,-1.01,-0.319,2.34*,-0.59,1.05
COCCNC(=O)c1c(N)n(CCCn2ccnc2)c2nc3ccccc3nc12,i,-0.814,-1.63,3.84*,1.6,1.07
c1ccn2c(c1)nc1c2nc2ccccn21,i,0.151,0.635,3.83*,7.04,1.12
O=C(O)c1cc(-c2ccco2)nc2ccccc12,i,-0.4,-0.788,3.69*,2.56,1.22
Cc1ccc2[nH]c3c(N4CCN(Cc5ccc6c(c5)OCO6)CC4)ncnc3c2c1,i,-1.64,1.84,1.59,-0.28,1.07
Cc1cc(N2CCN(C)CC2)nc2ccc(NC(=O)c3ccc4c(c3)OCO4)cc12,.,-0.869,0.0151,1.07,.,1.14
Cc1oc(-c2ccc(Cl)cc2)nc1CN1CCCC(C(=O)N2CCc3ccccc32)C1 (stereo not given),i,-0.179,-0.117,1.01,-1.57,0.99
Cc1nc2nc(-c3ccccc3)cn2nc1C,.,0.358,0.884,2.22*,2.88,1.08
O=C(c1ccco1)N1CCN(c2ncnc3scc(-c4cccs4)c23)CC1,i,-0.413,1.94*,1.07,0.81,1.01
O=c1[nH]c2cc3c(cc2cc1CN(CC1CCCO1)S(=O)(=O)c1ccccc1)OCCO3 (stereo not given),.,0.163,0.0867,3.77*,0.6,1.07
C=CCn1c(N)c(C(=O)OC(C)(C)C)c2nc3ccccc3nc21,i,-0.264,1.24,2.48*,2.89,0.98
O=C(O)CCC(=O)Nc1ccc(-c2cn3ccccc3n2)cc1,i,.,.,.,.,.
COc1ccccc1Nc1nc(N)nc(CN2CCCCCC2)n1,i,-0.0651,-0.0201,1.09,-0.62,1.02
COCCNC(=O)c1cnn2c(C(F)(F)F)cc(-c3ccc4c(c3)OCO4)nc12,i,-1.12,6.02,2.52*,0.4,1.04
C=CCNC(=O)c1c(N)n(-c2cccc(S(N)(=O)=O)c2)c2nc3ccccc3nc12,i,0.926,-0.254,2.12*,1.95,1.05
Nc1nc(N)c2sc3nc4c(cc3c2n1)CCC4,i,-0.883,0.786,3.17*,-0.5,1.06
CC(=O)Nc1cc2nn(-c3ccccc3)nc2cc1Cl,.,-0.25,-0.0243,2.3*,1.15,1.08
O=C(Nc1cccc2ccccc12)c1cccc(N=Cc2cc(Cl)ccc2O)c1,i,.,.,.,.,.
CCOC(=O)c1cnc2c(-c3ccccc3)c(C)nn2c1N,i,0.372,0.844,1.78,2.42,1.08
c1ccc(-c2nc3nonc3c3nc4ccccc4n23)cc1,i,-0.885,-0.699,2.32*,-0.1,1.03
COc1cc(C2CC(=O)Nc3c2ccc2ccccc32)cc(OC)c1O (stereo not given),i,.,.,.,.,.
O=c1c2cccc3c(N4CCOCC4)ccc(c32)c2nc3ccccc3n12,i,-0.268,7.17*,1.13,1.31,1
CC(C)Sc1nc2c(cnn2-c2ccccc2)c(=O)[nH]1,i,-0.112,0.325,1.03,0.88,1.03
COC(=O)c1c(NC(=O)c2ccc(Cl)c([N+](=O)[O-])c2)sc2c1CCC(C)C2 (stereo not given),i,.,.,.,.,.
O=C(c1nn2c(c1Cl)NC(c1cccs1)CC2C(F)(F)F)N(Cc1ccccc1)c1ccccc1 (stereo not given),i,.,.,.,.,.

# Assay outcomes as filed in PubChem.
